About 2,000 (36%) of roughly 5,500 compounds were called active. Not shown: some 18% with an inconclusive outcome. Rule as the data show it: active = normalized growth mostly below about 0.91 (no sharp cut-off); inconclusive = no clear call, values can overlap the other calls; inactive = mostly above about 0.92. The list shows a part of the results.
Assay: chemical genetic growth profiling, strain panel (AID 1159580);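 also: tested at 20 µM; growth read once vehicle control cultures reached saturation at 30 °C; 1 = growth at the plate median or of vehicle wells; lower values mean less growth of the strain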
Settings: S. cerevisiae deletion strains, growth OD

Measured: normalized growth

CC1=CC(=O)c2c(O)cccc2C1=O
active: locus YAL021C, strain ccr4, hits give low values 0.0614 | locus YAL026C, strain drs2, hits give low values 0.0573 | locus YAL030W, strain snc1, hits give low values 0.0538 | locus YBL061C, strain skt5, hits give low values 0.0578 | locus YBR009C, strain hhf1, hits give low values 0.0566 | locus YBR023C, strain chs3, hits give low values 0.0593 | locus YBR171W, strain sec66, hits give low values 0.0747 | locus YBR231C, strain swc5, hits give low values 0.0608 | locus YBR279W, strain paf1, hits give low values 0.0613 | locus YCL011C, strain gbp2, hits give low values 0.053 | locus YCL016C, strain dcc1, hits give low values 0.0629 | locus YCL069W, strain vba3, hits give low values 0.058 | locus YCR088W, strain abp1, hits give low values 0.0593 | locus YDL005C, strain med2, hits give low values 0.0698 | locus YDL040C, strain nat1, hits give low values 0.073 | locus YDR001C, strain nth1, hits give low values 0.0551 | locus YDR069C, strain doa4, hits give low values 0.0589 | locus YDR137W, strain rgp1, hits give low values 0.103 | locus YDR159W, strain sac3, hits give low values 0.139 | locus YDR195W, strain ref2 0.132 | locus YDR297W, strain sur2, hits give low values 0.0527 | locus YDR334W, strain swr1, hits give low values 0.063 | locus YDR335W, strain msn5, hits give low values 0.0594 | locus YDR392W, strain spt3, hits give low values 0.0748 | locus YEL003W, strain gim4, hits give low values 0.0513 | locus YEL037C, strain rad23, hits give low values 0.0601 | locus YEL061C, strain CIN8 (second series), hits give low values 0.0564 | locus YER015W, strain faa2, hits give low values 0.0571 | locus YER016W, strain bim1, hits give low values 0.0586 | locus YER111C, strain swi4, hits give low values 0.71 | locus YER155C, strain BEM2 (second series), hits give low values 0.0832 | locus YFR010W, strain ubp6, hits give low values 0.0636 | locus YGL167C, strain pmr1, hits give low values 0.071 | locus YGL173C, strain kem1, hits give low values 0.0648 | locus YGL227W, strain vid30, hits give low values 0.0587 | locus YGL240W, strain doc1, hits give low values 0.0736 | locus YGL253W, strain hxk2, hits give low values 0.0519 | locus YHR013C, strain ard1, hits give low values 0.101 | locus YHR027C, strain rpn1, hits give low values 0.0589 | locus YHR030C, strain SLT2, hits give low values 0.108 | locus YHR079C, strain IRE1, hits give low values 0.123 | locus YHR142W, strain chs7, hits give low values 0.0661 | locus YJL092W, strain hpr5, hits give low values 0.061 | locus YJL095W, strain BCK1 (second series), hits give low values 0.0545 | locus YJL095W, strain BCK1, hits give low values 0.133 | locus YJL115W, strain asf1, hits give low values 0.0773 | locus YJL129C, strain trk1, hits give low values 0.653 | locus YJL154C, strain vps35, hits give low values 0.0541 | locus YJL164C, strain tpk1, hits give low values 0.0572 | locus YJL166W, strain qcr8, hits give low values 0.0557 | locus YJL187C, strain SWE1, hits give low values 0.0545 | locus YJR066W, strain TOR1, hits give low values 0.00113 | locus YKL160W, strain elf1, hits give low values 0.0646 | locus YKR026C, strain gcn3, hits give low values 0.0585 | locus YKR091W, strain srl3, hits give low values 0.0562 | locus YLL001W, strain dnm1, hits give low values 0.0574 | locus YLL026W, hits give low values 0.0541 | locus YLL041C, strain sdh2, hits give low values 0.0519 | locus YLR027C, strain aat2, hits give low values 0.0528 | locus YLR113W, strain HOG1, hits give low values 0.191 | locus YLR221C, strain rsa3, hits give low values 0.054 | locus YLR258W, strain gsy2, hits give low values 0.056 | locus YLR262C, strain YPT6 (second series), hits give low values 0.0717 | locus YLR320W, strain mms22, hits give low values 0.0755 | locus YLR342W, strain FKS1, hits give low values 0.0621 | locus YLR357W, strain rsc2, hits give low values 0.113 | locus YLR370C, strain arc18, hits give low values 0.0568 | locus YLR384C, strain iki3, hits give low values 0.0609 | locus YML120C, strain ndi1, hits give low values 0.0584 | locus YMR058W, strain fet3, hits give low values 0.0576 | locus YMR125W, strain sto1, hits give low values 0.0728 | locus YMR129W, hits give low values 0.0547 | locus YMR205C, strain PFK2, hits give low values 0.0815 | locus YMR231W, strain pep5, hits give low values 0.0627 | locus YNL071W, strain lat1, hits give low values 0.0579 | locus YNL183C, strain NPR1, hits give low values 0.000686 | locus YNL209W, strain ssb2, hits give low values 0.0563 | locus YNL248C, strain rpa49, hits give low values 0.0708 | locus YNL322C, strain KRE1 (second series), hits give low values 0.062 | locus YNR049C, strain mso1, hits give low values 0.0527 | locus YOR001W, strain rrp6, hits give low values 0.065 | locus YOR070C, strain gyp1, hits give low values 0.0567 | locus YOR080W, strain dia2, hits give low values 0.1 | locus YOR083W, strain WHI5, hits give low values 0.0584 | locus YOR106W, strain vam3, hits give low values 0.0629 | locus YOR231W, strain MKK1, hits give low values 0.115 | locus YOR265W, strain rbl2, hits give low values 0.0542 | locus YOR270C, strain vph1, hits give low values 0.0962 | locus YPL051W, strain arl3, hits give low values 0.0583 | locus YPL078C, strain atp4, hits give low values 0.163 | locus YPL106C, strain sse1, hits give low values 0.0924 | locus YPL240C, strain hsp82, hits give low values 0.0548 | locus YPL256C, strain CLN2, hits give low values 0.128
inactive: locus YOR290C, strain snf2, hits give low values 0.906

Reference: PubChem BioAssay AID1159580 (chemical genetic matrix, 2015)
